# Rows were chosen to be rich in hits. Some 3.4% of all compounds tested hit in one or more screens of this group.
# HTT aggregate – reduces HttQ103-GFP aggregates in PC12 cells. Potency, µM (highest dose often 46.1 µM), usual class: inhibitors. PC12 HttQ103-GFP aggregates, Acumen cytometry, 40 h. actives 1.1% (n = 220,000); further: nearly all actives have a fitted effect of over 60% in size
#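 Ecdysone-promoter PC12 model expressing HTT exon 1 Q103 fused to GFP, induced by tebufenozide at 100 nM final. Compounds titrated; aggregates sized 1–25 µm scored on a 488 nm laser cytometer.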
# IMPase inh – IMPase inhibition in cells; P97697; CHO-M1 cells, IP1 accumulation, HTRF TR-FRET ratio; inhibition (IP1 accumulation), % at 46.1 µM; 120,000 tested, under 10 active; active means well fitted curve in the direction sought with a large enough effect in the signal ratio, not every such curve was filed as active; inconclusive means small, poorly fitted or top-dose-only effect, or a change in a side signal; inactive means no such curve, though single readings can be large or run the other way; the % refers to the signal ratio;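 further: cells stimulated with carbachol in lithium chloride buffer; higher means more IMPase inhibition seen as more IP1 and lower FRET ratio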
# Target sequence (P97697 whole entry, looked up): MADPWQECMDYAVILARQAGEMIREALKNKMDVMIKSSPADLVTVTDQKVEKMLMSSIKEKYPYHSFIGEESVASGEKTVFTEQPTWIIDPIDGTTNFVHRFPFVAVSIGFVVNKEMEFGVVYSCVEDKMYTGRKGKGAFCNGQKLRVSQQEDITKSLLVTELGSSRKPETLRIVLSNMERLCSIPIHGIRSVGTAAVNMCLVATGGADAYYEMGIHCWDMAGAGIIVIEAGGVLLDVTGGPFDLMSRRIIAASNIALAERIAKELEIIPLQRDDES
#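 CHO-M1, 2000 cells/well, cultured 16–30 h; cpd up to 46 uM; carbachol (50 uM solution, stimulation buffer w/ 50 mM LiCl, pH 7.4), 30 min 37C; IP-One TR-FRET, 10 min RT; Ex 320/Em 665, 620; Hill-fit AC50.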
# PNC inhibitor – perinucleolar compartment assembly inhibition; actives 3.1% (n = 140,000); activity change (PNC), negative = inhibition, % at 10 µM; AID 2417; PC3M PTB-GFP, PNC prevalence imaging, 16 h; active compounds read low;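 active means readout at or below -70, meaning at least 70% loss of cells showing the perinucleolar compartment, a nuclear body marking cancer cells; inconclusive means readout between -30 and a set limit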
#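 Read-out is percentage of cells bearing a perinucleolar compartment, from automated 20x imaging of fixed, Hoechst-stained PC3M PTB-GFP cells. Cells were seeded 4 h, then exposed 16 h to compound (23 nl of library stock) in duplicate plates.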
# NPSR antagonist – blocks cAMP signaling of the human neuropeptide S receptor; CHO-NPSR cells, cAMP TR-FRET, antagonist mode; Q6W5P4; Potency, µM (top dose mostly 38.3 µM), hits mostly inhibitors; actives 1% (n = 220,000); further: nearly all actives have a fitted effect of over 50% in size
# Target sequence (Q6W5P4 whole entry, looked up): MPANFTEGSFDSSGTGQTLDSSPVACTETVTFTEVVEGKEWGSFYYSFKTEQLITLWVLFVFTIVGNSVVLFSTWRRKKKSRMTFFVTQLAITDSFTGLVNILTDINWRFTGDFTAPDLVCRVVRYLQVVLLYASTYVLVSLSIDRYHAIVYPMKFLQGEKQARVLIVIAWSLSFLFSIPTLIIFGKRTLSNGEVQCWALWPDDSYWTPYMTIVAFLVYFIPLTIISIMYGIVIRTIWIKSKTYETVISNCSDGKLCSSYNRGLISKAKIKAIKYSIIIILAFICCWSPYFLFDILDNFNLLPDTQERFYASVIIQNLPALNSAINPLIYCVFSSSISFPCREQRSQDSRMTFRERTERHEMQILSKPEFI
# HTT cytoprotect – Huntington cell model cytoprotection by ATP luminescence | PC12 HTT-Q103 induced, cytoprotection, ATP luminescence, 40 h | actives 0.14% (n = 230,000) | Potency, µM (top dose mostly 56.4 µM), usual class: activators; further: nearly all actives have a fitted effect of over 45% in size
#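 Compounds were screened for protection of PC12 cells against cell death after tebufenozide induction (100 nM final) of mutant Huntingtin exon 1 (Q103) fused to GFP.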
# IMPase Li cell – cell-permeable IMPase inhibitors with lithium potentiation; actives 0.35% (n = 210,000); Potency, µM (titrated, usually from 59.4 µM), actives largely listed as inhibitors; CHO-M1 cells, IP1 TR-FRET (IP-One), carbachol + lithium;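 further: IP1 builds up when IMPase is blocked and the TR-FRET signal falls; nearly all actives have a fitted effect of over 50% in size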
#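 Steps: plate 2000 CHO-M1 cells per well and culture 16–30 h; add compound and lithium; incubate 30 min, 37C; add d2-IP1 tracer and Eu cryptate anti-IP1 antibody in lysis buffer; read after 10 min at room temperature.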
# A number is an active result; 0 = inactive; ? = inconclusive; - = no result given; [ ] = dose if it differs, or a comment. Unless noted, the call rests on the fitted dose curve; in most records, active means well fitted curve in the direction sought with a large enough effect; inconclusive means small, poorly fitted or top-dose-only effect, or another doubt; inactive means no such curve, though single readings can be large; an effect the other way counts as inactive or inconclusive.
SMILES,HTT aggregate,IMPase inh,PNC inhibitor,NPSR antagonist,HTT cytoprotect,IMPase Li cell
O=c1[nH]c2ccccc2n1CCCSc1cnc2ccccc2n1,11µM,0,0,0,0,0
COC(=O)N/N=C/c1cc(Cl)c(OCc2ccc(F)cc2)c(OC)c1,0,-,-87,0,-,0
Cc1c(NC(=O)c2cccc(NS(C)(=O)=O)c2)c(=O)n(-c2ccccc2)n1C,1µM,-,-,0,0[10 µM],-
COC(=O)CSc1ccc(S(=O)(=O)N2CCC(C)CC2)cc1[N+](=O)[O-],0,-,-109,0,-,0
O=S(=O)(c1ccccc1)N1CCC2(CCN(c3ccc(-c4ccccc4)cc3)CC2)CC1,-,-,-,-,0,0
O=C(NCCCNC(=O)c1cccs1)c1cccs1,0,0,?,0,0,0
CCOc1ccc(CSCCNC(=S)Nc2ccccc2)cc1,0,0,-92,0,0[10 µM],0
CCSc1nc2c(c(=O)n1Cc1ccccc1)SC(C)C2 (stereo not drawn),28µM,0,?,?,0,0
CCCCNC(=O)C1CCCN1C(=O)NC1CCCCC1 (stereo not drawn),0,0,-100,?,0[10 µM],0
O=C(O)CCN1C(=O)C2C3CC(C2C1=O)C1C(c2ccccc2)c2sc(=O)[nH]c2SC31 (stereo not drawn),0,-,-,0,0,0
O=C(CSc1ncccn1)Nc1ccc2c(c1)CCC2,0[9.22 µM],-,-,0,0[10 µM],-
O=C(NC[C@@H]1CCCCN1)c1cc(OCC(F)(F)F)ccc1OCC(F)(F)F,-,0,-,-,?,0
N#CCCn1c(=O)c(-c2ccc(Cl)cc2)nc2cnc(Nc3ccccc3)nc21,-,-,-,-,0,0
O=C(c1cccs1)N(Cc1ccco1)Cc1cc2ccccc2[nH]c1=O,0,0,-117,0[7.67 µM],0,0
CCC(=O)/C=C1/Sc2ccccc2N1CC,7.1µM,0,0,0,0[10 µM],0
O=C(NNC(=S)Nc1cccc(Cl)c1)c1ccccc1OC(F)F,11µM,-,0,0,-,0
CCOC(=O)/C=C/COc1ccccc1[N+](=O)[O-],0,-,-,0,0,0
Cc1noc(C)c1C(=O)N1CCC2(CC1)CCN(c1ncccn1)CC2,-,-,-,-,?,0
O=[N+]([O-])c1cc(Cl)c(Cl)c(Cl)c1Cl,-,-,-,-,0,0
O=c1cc(CN2CCN(Cc3ccccc3)CC2)c2cc3c(cc2o1)CCC3,0[9.22 µM],-,-,0,0[10 µM],-
CC(C(=O)Nc1cc([N+](=O)[O-])ccc1Cl)N1CCN(c2ccc(O)cc2)CC1 (stereo not drawn),0,0,-85,0,0[1.9 µM],0
CC(=O)OC[C@@H]1O[C@@H](Oc2cc(OC(C)=O)c3c(=O)cc(-c4ccc(OC(C)=O)c(OC(C)=O)c4)oc3c2)[C@H](OC(C)=O)[C@H](OC(C)=O)[C@@H]1OC(C)=O,-,-,-,-,0,-
Clc1ccc2c(NCc3ccccn3)ncnc2c1,0,0,0,0,0,0
CCc1cc2ccc(OC)cc2nc1SCC(=O)NNC(C)=O,0[9.22 µM],-,-,0,0[10 µM],0
CCN1CCN(Cc2c(O)ccc3c2O/C(=C\c2ccccc2)C3=O)CC1,0,-,-,?,0,0
SMILES,HTT aggregate,IMPase inh,PNC inhibitor,NPSR antagonist,HTT cytoprotect,IMPase Li cell
CCc1nnc(NC(=O)CSc2ncnc3c2cnn3-c2ccc(OC)cc2)s1,0,0,0,0,0,10µM
COc1cc2ccc(=O)oc2cc1OCC(O)C(C)(C)O (stereo not drawn),0[9.22 µM],-,-,0,0[10 µM],-
Cc1ccc(-c2csc(=Nc3cccnc3)n2CCCn2ccnc2)cc1C,3.55µM,-,0,0,0[10 µM],0
CCC1CN2CCC1CC2[C@@H](NC(=S)Nc1cc(C(F)(F)F)cc(C(F)(F)F)c1)c1cccc2ccc(OC)cc12 (stereo partly drawn),-,-,-,-,0,0
CC(=O)OC[C@@H]1O[C@H](C/C=N\O[C@@H](C)CN2CCCCc3nc(C)c(C)cc32)C=C[C@@H]1OC(C)=O,-,-,-,-,0[10 µM],-
O=C(Cn1nnc(-c2ccc(OCc3ccccc3F)cc2)n1)N1CCOCC1,0,0,-102,0,0[10 µM],0
N#Cc1c(-c2ccccc2)nc(SCC(=O)Nc2ccccc2)[nH]c1=O,0,?,0,0,0[10 µM],?
Cc1cc(C)c(C(N)=O)c(Nc2ccc3c(c2)OCCO3)n1,0,0,-100,0,0[10 µM],0
Cc1ccc(-c2nnc(Nc3ccc(O)cc3)c3ccccc23)cc1S(=O)(=O)NC(C)(C)CO,-,0,-,-,-,-
COc1ccc(CC/C(C)=N\NC(N)=O)cc1,0,-,-105,0,-,0
Cc1ccc(OCCN2CCN(c3nc(NCc4ccco4)c4ccccc4n3)CC2)cc1,0,-,?,?,0[0.074 µM],0
CCCC(=O)OCCNc1cc(Sc2nccn2C)c2nonc2c1[N+](=O)[O-],11.2µM,-,0,10µM,0[10 µM],0
N#Cc1cnn(-c2nc3sc4c(c3c(=O)[nH]2)CCCC4)c1N,?,0,0,0,0[10 µM],0
O=c1[nH][nH]c(-c2ccccc2)c1C=Nc1ccc(OC(F)(F)F)cc1,0,-,-,0,0,0
COC(=O)c1ccc2c(=O)n(CCN3CCOCC3)c(=S)[nH]c2c1,0,0,-100,0,0,0
Cc1ccc(C2CC(c3ccccc3)=NN2C(=S)Nc2ccccc2)o1 (stereo not drawn),?,0,-87.7,?,0[10 µM],0
CCOc1c2ccc(C(=O)NCCc3ccc(C)cc3)cc2nn1CC,0,0,-113,0,0,0
O=[N+]([O-])c1c(C(Cl)Cl)nn(-c2ccc(Cl)cc2)c1N1CCCCC1,0,-,-113,0,0[10 µM],0
COc1ccccc1NC1=C(N2CCCCC2)C(=O)c2ccccc2C1=O,13µM,0,-85,0,0[10 µM],0
CN(C)c1ccc(/C=C/c2ccc3ccccc3[n+]2C)cc1,2.5µM,?,0,3.2µM,0[10 µM],0
CCOC(=O)N1N=C(CC)CC1(O)C(F)(F)F (stereo not drawn),0,0,-86,0,0[10 µM],0
COc1cccc([C@@H]2Oc3ccc(OC)cc3C(=O)[C@H]2OC(=O)Nc2ccc(OC(F)F)cc2)c1,-,-,-,-,0,0
N#CC1=C2SCN(Cc3ccccc3)CN2C(=O)CC1c1cccs1 (stereo not drawn),0,?,0,?,0,11µM

# Source: PubChem (National Center for Advancing Translational Sciences (NCATS))
